The values that follow come from ChEMBL document CHEMBL1961873, “Compounds: GSK PKIS; Assays: Nanosyn kinase panel” (2012).

Structures are written as SMILES.

By inhibition is commonly meant the drop in the measured response relative to a control, in per cent.

Assay [1] concerns the target Dual specificity protein kinase CLK3 (Homo sapiens) (UniProt P49761). As to conditions: at 1 µM.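 Note: each value is the mean inhibition of CLK3.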
For assay [2], the target named is Dual specificity tyrosine-phosphorylation-regulated kinase 1A (Homo sapiens) (UniProt Q13627). As to conditions: at 0.1 µM.
The target is the same in assay [3]. The settings on record: at 1 µM.
Assay [4] has as its target Dual specificity tyrosine-phosphorylation-regulated kinase 1B (Homo sapiens) (UniProt Q9Y463). The settings on record: at 0.1 µM.
Assay [5] has the same target. As to conditions: at 1 µM.
In assay [6] the target is T1, Dual specificity tyrosine-phosphorylation-regulated kinase 2 (Homo sapiens) (UniProt Q92630).
T1 sequence (whole entry): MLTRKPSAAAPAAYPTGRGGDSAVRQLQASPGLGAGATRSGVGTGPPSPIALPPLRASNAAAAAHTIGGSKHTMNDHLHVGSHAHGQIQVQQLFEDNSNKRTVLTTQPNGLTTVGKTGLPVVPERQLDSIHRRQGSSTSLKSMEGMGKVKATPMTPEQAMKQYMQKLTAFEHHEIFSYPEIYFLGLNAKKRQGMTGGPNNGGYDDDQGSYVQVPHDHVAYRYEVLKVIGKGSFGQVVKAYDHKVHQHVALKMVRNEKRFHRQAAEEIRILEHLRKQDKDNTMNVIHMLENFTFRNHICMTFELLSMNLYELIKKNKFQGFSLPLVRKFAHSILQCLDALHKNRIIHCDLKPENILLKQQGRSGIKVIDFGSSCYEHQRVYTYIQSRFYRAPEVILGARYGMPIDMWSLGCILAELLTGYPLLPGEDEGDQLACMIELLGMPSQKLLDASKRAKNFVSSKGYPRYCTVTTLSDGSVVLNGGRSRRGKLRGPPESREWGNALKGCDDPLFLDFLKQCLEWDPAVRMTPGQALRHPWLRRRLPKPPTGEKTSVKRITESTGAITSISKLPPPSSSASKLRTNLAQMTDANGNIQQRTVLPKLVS
As to conditions: at 0.1 µM.

Assay [7] concerns the target T1, Dual specificity tyrosine-phosphorylation-regulated kinase 2 (Homo sapiens). As to conditions: at 1 µM.
Assay [8] has as its target Glycogen synthase kinase-3 alpha (Homo sapiens) (UniProt P49840). The settings on record: at 0.1 µM.
Assay [9] has the same target. The settings on record: at 1 µM.
For assay [10], the target named is Glycogen synthase kinase-3 beta (Homo sapiens) (UniProt P49841). As to conditions: at 0.1 µM.
Chain of Glycogen synthase kinase-3 beta (Homo sapiens) (P49841 whole entry, looked up): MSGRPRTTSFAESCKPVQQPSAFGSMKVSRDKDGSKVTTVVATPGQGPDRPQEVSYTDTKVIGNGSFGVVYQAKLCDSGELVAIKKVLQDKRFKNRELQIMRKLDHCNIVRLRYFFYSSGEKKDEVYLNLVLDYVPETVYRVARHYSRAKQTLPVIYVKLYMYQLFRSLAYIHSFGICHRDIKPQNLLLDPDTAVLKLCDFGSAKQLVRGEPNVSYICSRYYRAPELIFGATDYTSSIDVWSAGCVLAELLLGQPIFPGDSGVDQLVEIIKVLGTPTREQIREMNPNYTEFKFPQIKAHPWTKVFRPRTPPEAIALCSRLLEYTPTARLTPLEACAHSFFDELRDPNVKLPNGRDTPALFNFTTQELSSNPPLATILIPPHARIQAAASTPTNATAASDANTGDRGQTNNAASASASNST
The target is the same in assay [11]. As to conditions: at 1 µM.
In assay [12] the target is Homeodomain-interacting protein kinase 1 (Homo sapiens) (UniProt Q86Z02). As to conditions: at 0.1 µM.
Chain of Homeodomain-interacting protein kinase 1 (Homo sapiens) (Q86Z02 whole entry, looked up): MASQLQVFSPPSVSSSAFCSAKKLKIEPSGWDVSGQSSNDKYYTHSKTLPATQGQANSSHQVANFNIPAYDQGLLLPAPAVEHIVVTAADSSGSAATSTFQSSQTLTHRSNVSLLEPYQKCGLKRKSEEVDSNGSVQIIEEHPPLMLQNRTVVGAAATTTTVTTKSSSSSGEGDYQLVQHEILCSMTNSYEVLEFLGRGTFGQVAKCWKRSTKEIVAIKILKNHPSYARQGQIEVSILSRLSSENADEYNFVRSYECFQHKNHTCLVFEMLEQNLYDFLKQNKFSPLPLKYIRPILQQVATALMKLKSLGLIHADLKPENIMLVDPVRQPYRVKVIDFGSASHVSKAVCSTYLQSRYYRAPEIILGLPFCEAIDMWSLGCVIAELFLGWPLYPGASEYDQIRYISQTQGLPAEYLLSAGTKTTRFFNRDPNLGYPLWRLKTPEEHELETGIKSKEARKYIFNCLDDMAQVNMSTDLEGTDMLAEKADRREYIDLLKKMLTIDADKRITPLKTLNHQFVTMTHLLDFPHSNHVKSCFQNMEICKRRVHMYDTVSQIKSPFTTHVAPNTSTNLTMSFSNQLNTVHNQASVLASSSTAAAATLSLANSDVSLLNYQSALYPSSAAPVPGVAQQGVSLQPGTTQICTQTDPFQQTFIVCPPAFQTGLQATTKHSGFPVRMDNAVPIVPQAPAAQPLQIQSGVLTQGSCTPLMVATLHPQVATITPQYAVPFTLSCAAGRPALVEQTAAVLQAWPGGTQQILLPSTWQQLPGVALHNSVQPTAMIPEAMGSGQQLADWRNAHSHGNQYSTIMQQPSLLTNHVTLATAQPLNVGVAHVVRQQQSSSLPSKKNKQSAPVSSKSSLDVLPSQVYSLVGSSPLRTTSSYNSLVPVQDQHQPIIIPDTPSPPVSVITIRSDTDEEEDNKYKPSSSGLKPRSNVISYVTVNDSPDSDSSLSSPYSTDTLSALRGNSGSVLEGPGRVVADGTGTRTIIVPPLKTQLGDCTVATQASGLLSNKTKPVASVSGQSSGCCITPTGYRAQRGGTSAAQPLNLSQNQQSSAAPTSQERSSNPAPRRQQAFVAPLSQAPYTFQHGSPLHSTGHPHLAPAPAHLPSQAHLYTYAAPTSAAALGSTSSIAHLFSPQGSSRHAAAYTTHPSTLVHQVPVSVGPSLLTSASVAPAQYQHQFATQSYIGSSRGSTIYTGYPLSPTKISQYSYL
The target is the same in assay [13]. The settings on record: at 1 µM.
Assay [14] concerns the target T2, Homeodomain-interacting protein kinase 4 (Homo sapiens) (UniProt Q8NE63).
T2 sequence (whole entry): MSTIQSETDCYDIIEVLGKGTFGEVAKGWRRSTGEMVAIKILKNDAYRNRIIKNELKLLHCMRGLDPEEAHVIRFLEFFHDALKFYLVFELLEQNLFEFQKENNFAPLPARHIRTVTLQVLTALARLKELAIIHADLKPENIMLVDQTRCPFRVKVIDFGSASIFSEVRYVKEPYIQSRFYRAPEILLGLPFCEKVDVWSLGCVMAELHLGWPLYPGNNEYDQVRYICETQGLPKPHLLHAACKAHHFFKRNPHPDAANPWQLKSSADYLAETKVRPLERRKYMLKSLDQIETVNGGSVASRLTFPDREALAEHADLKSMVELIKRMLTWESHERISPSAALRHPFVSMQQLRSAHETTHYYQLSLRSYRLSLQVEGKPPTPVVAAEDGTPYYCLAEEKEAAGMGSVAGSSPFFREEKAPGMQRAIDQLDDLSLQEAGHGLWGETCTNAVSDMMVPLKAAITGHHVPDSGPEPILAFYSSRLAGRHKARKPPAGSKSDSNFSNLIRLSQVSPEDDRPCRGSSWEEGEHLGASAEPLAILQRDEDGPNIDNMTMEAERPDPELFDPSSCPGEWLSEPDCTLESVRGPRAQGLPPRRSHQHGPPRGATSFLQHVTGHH
As to conditions: at 0.1 µM.

Assay [15] addresses T2, Homeodomain-interacting protein kinase 4 (Homo sapiens). The settings on record: at 1 µM.
Assay [16] concerns the target Mitogen-activated protein kinase 9 (Homo sapiens) (UniProt P45984). As to conditions: at 0.1 µM.
For assay [17] the target is unchanged. As to conditions: at 1 µM.
The target of assay [18] is Mitogen-activated protein kinase 1 (Homo sapiens) (UniProt P28482). As to conditions: at 0.1 µM.
Chain of Mitogen-activated protein kinase 1 (Homo sapiens) (P28482 whole entry): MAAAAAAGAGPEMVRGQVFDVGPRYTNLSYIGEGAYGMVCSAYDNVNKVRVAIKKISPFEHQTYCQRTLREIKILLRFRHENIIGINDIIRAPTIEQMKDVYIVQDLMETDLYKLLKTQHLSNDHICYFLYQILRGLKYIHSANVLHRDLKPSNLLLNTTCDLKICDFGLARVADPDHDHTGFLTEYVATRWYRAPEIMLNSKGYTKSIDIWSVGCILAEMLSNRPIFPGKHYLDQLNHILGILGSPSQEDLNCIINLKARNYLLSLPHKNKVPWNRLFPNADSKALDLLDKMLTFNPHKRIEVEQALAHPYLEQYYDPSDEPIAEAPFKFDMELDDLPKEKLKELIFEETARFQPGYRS
Assay [19] shares this target. As to conditions: at 1 µM.
The target in assay [20] is Mitogen-activated protein kinase 3 (Homo sapiens) (UniProt P27361). The settings on record: at 0.1 µM.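 Note: each value is a mean inhibition figure.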
Chain of Mitogen-activated protein kinase 3 (Homo sapiens) (P27361 whole entry): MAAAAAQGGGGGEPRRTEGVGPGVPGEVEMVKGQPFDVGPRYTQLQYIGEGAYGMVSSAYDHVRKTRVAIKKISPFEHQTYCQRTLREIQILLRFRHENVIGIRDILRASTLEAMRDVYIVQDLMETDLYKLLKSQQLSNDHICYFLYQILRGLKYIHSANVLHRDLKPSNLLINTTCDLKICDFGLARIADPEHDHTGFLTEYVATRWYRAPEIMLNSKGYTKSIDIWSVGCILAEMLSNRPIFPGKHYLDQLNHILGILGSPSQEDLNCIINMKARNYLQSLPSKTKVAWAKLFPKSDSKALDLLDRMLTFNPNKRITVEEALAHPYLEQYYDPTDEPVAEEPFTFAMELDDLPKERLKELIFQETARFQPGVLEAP

Chain of Dual specificity tyrosine-phosphorylation-regulated kinase 1B (Homo sapiens) (Q9Y463 whole entry, looked up): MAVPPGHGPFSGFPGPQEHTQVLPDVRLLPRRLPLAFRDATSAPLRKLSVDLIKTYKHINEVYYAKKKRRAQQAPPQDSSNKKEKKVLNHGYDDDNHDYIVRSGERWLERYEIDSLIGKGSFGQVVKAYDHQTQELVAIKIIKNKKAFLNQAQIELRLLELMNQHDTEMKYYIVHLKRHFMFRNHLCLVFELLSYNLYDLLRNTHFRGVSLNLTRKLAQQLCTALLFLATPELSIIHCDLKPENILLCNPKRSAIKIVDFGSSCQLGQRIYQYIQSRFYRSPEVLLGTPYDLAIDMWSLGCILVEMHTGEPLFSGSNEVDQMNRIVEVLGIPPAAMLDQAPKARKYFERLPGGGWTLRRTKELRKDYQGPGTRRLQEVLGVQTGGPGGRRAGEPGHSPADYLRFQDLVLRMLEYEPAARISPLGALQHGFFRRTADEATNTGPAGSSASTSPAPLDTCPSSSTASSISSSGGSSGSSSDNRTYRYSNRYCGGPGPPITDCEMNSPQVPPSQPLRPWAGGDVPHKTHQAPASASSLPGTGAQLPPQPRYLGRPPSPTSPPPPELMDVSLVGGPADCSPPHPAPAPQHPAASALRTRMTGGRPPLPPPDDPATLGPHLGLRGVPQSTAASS
Chain of Glycogen synthase kinase-3 alpha (Homo sapiens) (P49840 2-483 limits assumed): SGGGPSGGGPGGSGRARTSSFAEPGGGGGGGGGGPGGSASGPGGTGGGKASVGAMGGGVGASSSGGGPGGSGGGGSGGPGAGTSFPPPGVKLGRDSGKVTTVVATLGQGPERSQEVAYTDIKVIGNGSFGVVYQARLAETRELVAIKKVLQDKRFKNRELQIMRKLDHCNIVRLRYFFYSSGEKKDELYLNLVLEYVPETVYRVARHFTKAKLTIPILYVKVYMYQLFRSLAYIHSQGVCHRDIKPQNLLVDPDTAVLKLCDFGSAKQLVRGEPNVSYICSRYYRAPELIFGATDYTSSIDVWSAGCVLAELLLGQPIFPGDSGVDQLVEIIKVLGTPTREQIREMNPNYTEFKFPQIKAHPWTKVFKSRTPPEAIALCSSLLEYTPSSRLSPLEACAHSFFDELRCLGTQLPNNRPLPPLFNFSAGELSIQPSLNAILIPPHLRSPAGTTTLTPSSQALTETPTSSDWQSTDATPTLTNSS
Chain of Dual specificity protein kinase CLK3 (Homo sapiens) (P49761 whole entry, looked up): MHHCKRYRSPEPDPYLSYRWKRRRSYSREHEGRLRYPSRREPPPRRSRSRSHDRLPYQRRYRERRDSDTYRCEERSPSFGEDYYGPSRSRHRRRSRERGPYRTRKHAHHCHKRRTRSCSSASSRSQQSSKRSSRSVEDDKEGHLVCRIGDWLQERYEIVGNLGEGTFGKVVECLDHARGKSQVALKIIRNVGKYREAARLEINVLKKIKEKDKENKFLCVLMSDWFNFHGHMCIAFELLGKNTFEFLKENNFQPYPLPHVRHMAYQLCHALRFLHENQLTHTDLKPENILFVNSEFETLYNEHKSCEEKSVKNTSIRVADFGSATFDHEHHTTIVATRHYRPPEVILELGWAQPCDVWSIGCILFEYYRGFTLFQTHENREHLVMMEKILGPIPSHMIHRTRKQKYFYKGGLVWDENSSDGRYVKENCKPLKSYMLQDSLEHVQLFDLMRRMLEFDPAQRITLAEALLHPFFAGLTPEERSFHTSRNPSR
Chain of Mitogen-activated protein kinase 9 (Homo sapiens) (P45984 whole entry, looked up): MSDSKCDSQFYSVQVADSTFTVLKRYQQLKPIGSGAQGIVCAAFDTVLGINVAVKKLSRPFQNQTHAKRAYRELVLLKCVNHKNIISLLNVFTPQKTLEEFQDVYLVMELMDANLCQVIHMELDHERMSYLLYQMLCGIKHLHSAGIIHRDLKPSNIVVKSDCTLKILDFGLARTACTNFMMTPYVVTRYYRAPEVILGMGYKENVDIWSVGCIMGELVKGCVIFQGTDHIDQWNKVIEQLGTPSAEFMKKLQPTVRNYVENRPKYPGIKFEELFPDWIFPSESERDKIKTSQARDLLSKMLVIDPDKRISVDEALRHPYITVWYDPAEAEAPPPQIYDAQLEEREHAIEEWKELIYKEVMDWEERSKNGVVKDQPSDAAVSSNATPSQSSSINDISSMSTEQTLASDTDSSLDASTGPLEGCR

Consider `Nc1nccc(-c2c(-c3ccc(F)cc3)ncn2CCCN2CCOCC2)n1`, for which the inhibition in assay [1] stood at 1.24%; in assay [2], 2.64%; in [3], 3.19%; in assay [4], 0.74%; in [5], 0.15%; in [6], 3.1%. Also, the inhibition in assay [7] turned out to be 4.1%; in assay [8], 1.73%; in [9], 4.53%; in assay [10], 0.93%; in assay [11] it was 4.68%; in [12], 0.97%. Moreover, the inhibition was -1.48% in assay [13]; 0.18% in [14]; -0.66% in assay [15]; 4.45% in assay [16]; 15.8% in assay [17]; 6.64% in assay [18]. For the same compound, the inhibition came to 4.64% in [19] and 3.65% in [20].

For `Cc1ccc(Nc2ccnc(Nc3cccc(C(N)=O)c3)n2)cc1O`, the inhibition is 3.09% in assay [1]; 2.45% in [2]; 26.5% in [3]; -1.03% in assay [4]; 11.8% in [5]; 2.25% in assay [6]. The inhibition in assay [7] is 7.18%; in assay [8], 0.67%; in [9], 14.9%; in assay [10], 0.74%; in [11], 17.4%; in assay [12], -4.04%. Besides, the inhibition in assay [13] came to 0.47%; in assay [14], 2.33%; in [15], 10.8%; in assay [16], 3.91%; in assay [17] it was 14.6%; in assay [18], 4.59%. For the same compound, the inhibition came to 4.19% in assay [19] and 3.66% in assay [20].

As for `NS(=O)(=O)c1ccc(-c2cc3ccncc3cc2OCc2ccccc2)cc1`, the inhibition in [1] was 3.69%; in [2], 1.26%; in assay [3] it was 4.84%; in assay [4], 0.97%; in assay [5] it was 2.12%; in [6] it was 2.46%. Moreover, the inhibition came out at 3.11% in assay [7]; 2.45% in [8]; 4.95% in assay [9]; 2.08% in assay [10]; 3.98% in assay [11]; 1.69% in [12]. Besides, the inhibition in assay [13] is 4.62%; in assay [14], 3.58%; in assay [15] it was 6.62%; in assay [16] it was 3.39%; in assay [17], 6.21%; in [18], 5.32%. For the same compound, the inhibition in assay [19] was found to be 3.37%; in assay [20], 4.03%.

Take `CS(=O)(=O)Nc1cccc(-c2ccc3c(NC(=O)C4CC4)n[nH]c3c2)c1`: the inhibition was 0.41% in [1]; -0.85% in assay [2]; 2.54% in assay [3]; -0.36% in [4]; 0.44% in assay [5]; 1.73% in assay [6]. In addition, the inhibition was 0.58% in assay [7]; 2.17% in assay [8]; 10.3% in assay [9]; 1.76% in assay [10]; 9.5% in assay [11]; -3.76% in [12]. Besides, the inhibition was 0.93% in assay [13]; -0.79% in [14]; -0.86% in assay [15]; 2.2% in assay [16]; 0.27% in assay [17]; -0.71% in [18]. For the same compound, the inhibition came to 1.14% in assay [19] and 2.44% in [20].

For the compound `COc1cccc(-n2nc(C)c3c(N/N=C(\C)c4ccncc4)ncnc32)c1`, the inhibition in assay [1] was -2.35%; in assay [2], 1.02%; in assay [3], 11%; in assay [4] it was 1.32%; in assay [5], 8.31%; in [6], 0.5%. The inhibition in assay [7] was 4.22%; in [8], 4.39%; in assay [9], 11.6%; in assay [10] it was 3.08%; in assay [11] it was 9.41%; in [12], -1.66%. For the same compound, the inhibition in assay [13] is 2.66%; in [14] it was -1.56%; in assay [15], 2.79%; in assay [16], 1.92%; in [17], 2.01%; in [18] it was 2.86%. In addition, the values for the inhibition in [19] and in assay [20] were 1.42% and -1.05%, respectively.

For the compound `NS(=O)(=O)c1ccc(NC=C2C(=O)Nc3ccc4ncsc4c32)cc1`, the inhibition in [1] was 17.3%; in [2], 30.9%; in assay [3] it was 63.2%; in [4], 20.4%; in [5], 57.6%; in assay [6], 10.9%. The inhibition in assay [7] came out at 46.2%; in assay [8] it was 40.4%; in [9], 70.9%; in [10], 41.1%; in assay [11], 71.8%; in assay [12] it was 14.2%. Further, the inhibition in assay [13] came to 47.4%; in assay [14], 2.67%; in assay [15], 21.7%; in assay [16], 8.45%; in assay [17], 36.1%; in assay [18] it was 11%. The inhibition in [19] came to 47.4%; in assay [20] it was 7.04%.

Consider `CCOc1nccc2c1nc(-c1nonc1N)n2CC`, for which the inhibition was determined as 2.9% in assay [1]; 1.13% in assay [2]; 3.41% in assay [3]; 0.32% in assay [4]; 2.83% in assay [5]; 1.54% in [6]. Also, the inhibition in assay [7] came out at 2.84%; in assay [8], 3.1%; in [9], 10.2%; in [10], 3.37%; in assay [11] it was 11.9%; in assay [12] it was 5.35%. The inhibition in assay [13] worked out at 9.39%; in [14], 6.7%; in assay [15], 12.2%; in assay [16], 1.55%; in [17], 1.43%; in assay [18], 4.78%. In addition, the figures for the inhibition in [19] and in [20] were 4.07% and 5.64%, respectively.
